In the library only some 11% were active in any assay of this set; here they are far more common.
Luciferase inh: blocks purified firefly luciferase enzyme activity. AID 1347043. purified P. pyralis luciferase, luminescence, biochemical. P08659. actives 2.5% (n = 76,000). Potency, µM (highest dose often 115 µM), hits mostly inhibitors; further: nearly all actives have a fitted effect of over 65% in size
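Purified 10nM P. pyralis luciferase with 10uM D-luciferin and 10uM ATP in 50mM Tris acetate pH 7.5, 10mM Mg acetate, 0.01% Tween-20, 0.05% BSA. qHTS titration; luminescence read by CCD imager.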
HEK293 tox: kills HEK 293 cells | HEK 293 viability, ATP luminescence (CellTiter-Glo), 48-72 h | Potency, µM (top dose mostly 115 µM), inactives show at the top dose activity change, negative = cytotoxicity, actives largely listed as inhibitors | actives 6.6% (n = 94,000); further: nearly all actives have a fitted effect of over 60% in size
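HEK 293 cells seeded at 250 cells/well were exposed to compound for 48 or 72 hr at 37 degree Celsius. Viability taken as ATP content by CellTiter-Glo luminescence.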
NIH3T3 tox: cytotoxic compounds in NIH 3T3 cells | actives 4.3% (n = 94,000) | AID 1345082 | Potency, µM (series often up to 96.7 µM), for the others: top-dose activity change, negative = cytotoxicity, actives largely listed as inhibitors | NIH 3T3 viability, CellTiter-Glo ATP luminescence, 48-72 h; further: nearly all actives have a fitted effect of over 55% in size
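Cells were seeded at 400 per well, treated with pin-transferred compound, and kept 48 or 72 hr at 37 °C before CellTiter-Glo addition and luminescence imaging of cellular ATP.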
NPR1 antag: human Npr1 receptor antagonism; HEK293 hNpr1 GloSensor cGMP, ANP-stimulated luminescence; P16066; actives 1.6% (n = 76,000); Potency, µM (highest dose often 46.3 µM), inactives show at the highest dose activity change, negative = inhibition, hits mostly inhibitors; calls by dose curve; further: nearly all actives have a fitted effect of over 60% in size
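HEK293 cells stably expressing human Npr1 and cGMP GloSensor pGS-40F, loaded 2 h with 2% GloSensor reagent, given compound 30 min at room temperature. Luminescence read before and 20 min after 0.1 nM hNppA.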
* hit, by the source's call; i = inactive; ? = inconclusive; · = no result given; ! = a repeat was not active; [ ] = another dose, or the depositor's remark. Unless noted, the call rests on the fitted dose curve; in most records, active means well fitted curve in the direction sought with a large enough effect; inconclusive means small, poorly fitted or top-dose-only effect, or another doubt; inactive means no such curve, though single readings can be large; an effect the other way counts as inactive or inconclusive. On the % scale 0 is the no-effect control and ±100 the full control effect; potency means the concentration at half of the fitted maximal effect.

SMILES	Luciferase inh	HEK293 tox	NIH3T3 tox	NPR1 antag
CC(=O)Nc1ccc(C(=O)NC[C@@H]2C=C(C)[C@H](CC(=O)NCCN3CCOCC3)C[C@H]2C(C)C)cc1	45µM*	-10%	2%	6%
Cc1cc(C)cc(-c2ccc(CN3CCCC3C(=O)NCc3ccc(C(F)(F)F)cc3)cc2)c1 (stereo not drawn)	·	40µM*	35µM*	·
Cc1ccccc1NCc1nc2c(n1Cc1ccccc1)C(=O)N(C)CCN2	i	?	-13%[138 µM]	-22%[70.6 µM]
Cc1ccc(Nc2ccnc(N3CCCC3C(=O)NCCc3ccccc3)n2)cc1 (stereo not drawn)	·	?	-38%	·
Cc1cc(-c2nccc3c(=O)cc(N(C)C)oc23)ccn1	i	-6%[230 µM]	?	1%[70.6 µM]
Cn1ncc2c(C(=O)NCCCc3ccccc3)cc(-c3ccc([S+](C)(=O)[O-])cc3)nc21	·	50µM*	?	·
C[C@@H](NC(=O)C1CCCCC1)c1c(-c2ccc(F)cc2)noc1C(=O)O	i	-7%[172 µM]	40µM*	-1%[70.6 µM]
O=C(NCCN1CCCC1)c1ccc(-c2ccc(N3CCSCC3)nc2)cc1	14µM*	?	?	-17%
Cn1cc(CC(=O)N2CCCc3ncc(C(=O)NCC4CCCO4)cc32)c2ccccc21 (stereo not drawn)	i	?	?	0%[70.6 µM]
CSc1ccc(-c2cccc(C(=O)NCCNC(=O)C(C)(C)C)c2)cc1	·	-7%	-15%	·
O=C(CN1C(=O)NC(c2ccc(Cl)cc2)C2=C1COC2=O)Nc1ccc2c(c1)CCC2 (stereo not drawn)	i	22µM*	25µM*	-29%
CN1c2cc(C(=O)NC3CCCCC3)ccc2C(=O)N2CCCC21 (stereo not drawn)	i	-11%	?	13%
COCCN1Cc2ccc(NCC(C)C)nc2C(C)(C(=O)Nc2ccc(OC)cc2)C1 (stereo not drawn)	?	?	45µM*	-10%[70.6 µM]
COc1ccc2c(c1)CN(CC=C(C)C)C(=O)CCN2CC(O)COc1ccccc1 (stereo not drawn)	·	79µM*	?	·
CCOC(=O)C1CCN(C(=O)c2nc3sccn3c2-c2ccc(F)cc2)CC1	·	-4%	?	·
CSc1cccc(NC(=O)N[C@H]2C[C@@H](C(=O)N[C@H](Cc3c[nH]c4ccccc34)C(N)=O)N(C(=O)c3cccn3C)C2)c1	i	-7%	i	1%
CCN1c2cc(C(=O)NCc3cccc(C(F)(F)F)c3)ccc2C(=O)N2CCCCCC21 (stereo not drawn)	i	18µM*	?	?
O=C(NCC(F)(F)F)c1cn2cc(-c3ccccc3)sc2n1	·	?	89µM*	·
COc1ccc(-n2nc(C3CCN(Cc4ccc(C(F)(F)F)cc4)CC3)[nH]c2=O)cc1	i	32µM*!	?	?
CCN1CC2(CCN(C(=O)CC(Cc3ccccc3)c3ccco3)CC2)CC1=O (stereo not drawn)	i	?	?	1%
CNC(=O)c1cc(C2CC2)nc2c1c(C1CCN(C(=O)c3ccncc3)C1)nn2C (stereo not drawn)	·	0%	-7%	·
CCc1ccccc1NC(=O)Cn1c(N2CCc3ccccc3C2)nc(C)cc1=O	i	?	18µM*	?
COc1ccc(CN2CCC3(C2)C(=NC2CCCC2)NC(=O)N3c2cccc(OC)c2)cc1 (stereo not drawn)	·	?	-21%	·
O=C(c1ccc(Cl)cc1)N1CC2(CCCN(Cc3ccccn3)C2)Cc2ccccc21 (stereo not drawn)	·	32µM*	?	·
COc1ccc(C)cc1NC(=O)c1cnc(-c2ccc(F)cc2)nc1-c1ccncc1	i	-34%	-37%	?
SMILES	Luciferase inh	HEK293 tox	NIH3T3 tox	NPR1 antag
CN(Cc1ccccc1)Cc1ccc(-c2ccccc2)cc1	i	?	-21%[138 µM]	0%[70.6 µM]
C=CCNC(=O)Cc1ccc(N(Cc2ccc(OC)cc2)C(=O)c2ccco2)cc1	i	?	-29%	-3%
COc1ccc(CN(C(=O)c2ccco2)c2ccc(CC(=O)NCc3ccccc3)cc2)cc1	i	?	35µM*	-17%
O=C(CCC(F)(F)F)N1CCCC(CCc2c(F)cccc2F)C1 (stereo not drawn)	i	-29%	?	0%
CCC(C)Oc1ccc(CNC(=O)c2cn(CCN)nn2)cc1 (stereo not drawn)	i	32µM*	?	3%
COc1ccc(C(=O)N2CCC3(CC2)C(=NC2CCCCC2)NC(=O)N3c2cccc(OC)c2)cc1	·	2%	28µM*	·
Cn1cc(CN2CC[C@H](c3nc4ccccc4[nH]3)C2)c2ccccc21	i	50µM*	?	-15%[70.6 µM]
Cc1cc(=O)n(CC(=O)N2CCCC(C)(Cc3ccc4c(c3)OCO4)C2)nc1C (stereo not drawn)	i	?	-30%	2%
COCC(=O)NC1CCC12CCN(C(=O)Nc1ccc3c(c1)OCCO3)CC2 (stereo not drawn)	45µM*	-23%	?	-10%
Cn1cnc(S(=O)(=O)N2CCCC(C(=O)NC3CCCCC3)CCNC(=O)CC2)c1 (stereo not drawn)	i	0%	-18%	2%
O=C(COc1ccccc1)N[C@H]1CO[C@H]2[C@@H]1OC[C@@H]2Nc1nccc(-c2cccs2)n1	i	?	35µM*	?
CC1=C[C@@H](CNC(=O)c2cncnc2)[C@H](C(C)C)C[C@H]1Cc1nnc(-c2ccccc2F)o1	i	?	?	-8%
CCc1cccc2c(C(CC(=O)NCCOC)c3ccc(OC)c(OC)c3)c[nH]c12 (stereo not drawn)	i	-4%	-7%	0%
Cc1noc(C)c1-c1cc2cc(CN(C)C)oc2c(NCc2cccnc2)n1	i	?	?	7%[70.6 µM]
CNC(=O)c1cnc2c(c1)N(C(=O)Cc1ccc(C(C)C)cc1)CCC2	i	?	?	-15%[70.6 µM]
COc1cccc(CN2CCOC3(CCN([S+](=O)([O-])c4c(C)noc4C)CC3)C2=O)c1	i	-26%	20µM*	-4%
COCC(=O)N1CCCC(C(=O)N2CCCC2c2nc3ccncc3[nH]2)C1 (stereo not drawn)	·	4%	i	·
Cc1noc2c(NCc3cccnc3)cc(-c3ccc(Cl)cc3)nc12	i	100µM*	?	7%[70.6 µM]
CNC(=O)c1cc(-c2cccc(NC(C)=O)c2)cc2c1OCCN2Cc1cccnc1	i	-10%[172 µM]	45µM*	-3%[70.6 µM]
Cc1ccc(-n2c(C3CCN(C(=O)c4ccc5cc[nH]c5c4)CC3)n[nH]c2=O)cc1	i	10%	32µM*	2%
COc1ccc(NC(=O)c2cc(-c3ccc(C(F)(F)F)cc3)nc3c2cnn3C)cc1OC	·	2%	-18%	·
CN1Cc2ccccc2N(CC(O)Cc2ccccc2)CCC1=O (stereo not drawn)	·	-21%	?	·
O=C(c1ccc(-c2ncc3cnc(C4=CCOCC4)cn23)cc1)N1CC[S+](=O)([O-])CC1	i	1%[172 µM]	?	5%[70.6 µM]
COc1ccc(-c2noc([C@@H]3CCCN3C(=O)c3ccc(F)c(Cl)c3)n2)cc1OC	i	40µM*	?	3%
CN1CC(c2ccccc2)CC2(CCN(C(=O)CCCn3ccnc3)CC2)C1 (stereo not drawn)	i	?	?	1%
COc1cccc(-c2ccc(CN3CCCC(NC(=O)Cc4ccccn4)C3)cc2)c1 (stereo not drawn)	·	40µM*	?	·
O=C(NCCCc1ccccc1)c1n[nH]c2c1CN(C(=O)c1ccc(F)c(F)c1)CC2	·	?	35µM*	·
CNC(=O)c1cn2cc(-c3ccc(OC)cc3)sc2n1	·	71µM*	100µM*	·

High-throughput results deposited in PubChem by National Center for Advancing Translational Sciences (NCATS).
